According to PubChem BioAssay (NCATS):
Inconclusive results are not listed. Entries that show only a call come without a potency. The source made the active and inactive calls. Calls come from the whole dose curve; as a rule, active = well fitted cell-killing curve with a large enough effect; inconclusive = small, poorly fitted or top-dose-only effect; inactive = flat fitted curve, though single readings scatter.

test: Cell Viability - LYMP2-023 (AID 975); details: LYMP2-023 lymphoblastoid cell viability; series mostly up to 92.2 µM; note: nearly all actives have a fitted effect of over 55% in size
Excerpt: NIH Chemical Genomics Center [NCGC]
NIH Molecular Libraries Screening Centers Network [MLSCN]
National Institutes of Environmental Health Sciences [NIEHS]
National Toxicology Program [NTP]
We have developed a 1536-well cell-based assay for quantitative high throughput screening (qHTS) against a number of cell lines to determine in vitro cytotoxicity of small molecules. This particular assay uses a human lymphoblastoid cell line (LYMP2-023) purchased from Coriell Institute for Medical Research.
NCGC Assay Protocol Summary:
The CellTiter-Glo luminescent cell viability assay (Promega) is a homogeneous method to measure the number of viable cells in culture. The end point readout of this assay is based on quantitation of intracellular ATP, an indicator of metabolic activity, using the luciferase reaction. Luciferase catalyzes the oxidation of beetle Luciferin to oxyluciferin and light in the presence of ATP. The luminescent signal is proportional to amount of ATP present.
Using the CellTiter-Glo luminescent cell viability assay, the amount of cellular ATP was measured in the lymphoblastoid cell line with complete culture medium following compound treatment for 24 hours. The assay was performed in opaque white Kalypsys 1536-well plates. In the screen, tetraoctylammonium bromide was used as positive control. Library compounds were measured for their ability to cause acute toxicity in the cell line, as reflected by a decrease in intracellular ATP levels, in a concentration-dependent manner. […] AC50 values were determined from concentration-response data modeled with the standard Hill equation.
qHTS protocol for CellTiter Glo lymphoblastoid cellular assay
[Step] [Parameter] [Value] [Description]
1. Reagent; 5 uL; 2500 lymphoblastoid cells/well
2. Time; 5 hr; 37 C incubation
4. Controls; 23 nL; Tetraoctylammonium bromide 6.4pM to 92 uM
5. Time; 24 hr; 37 C incubation
6. Reagent; 5 uL; CellTiter Glo reagent
7. Time; 30 min; Room Temperature
8. Detection; Luminescence; Viewlux plate reader
Keywords: cell viability, cytotoxicity, lymphoblastoid cell line, luminescence, NTPHTS, NTPHTS_NCGC, NIEHS, DSSTox, MLSMR, MLSCN, NIH Roadmap, qHTS, NCGC

SMILES | Potency
COc1ccccc1N | inactive
O=Cc1ccc(Cl)cc1Cl | inactive
ClCCCCl | inactive
O=C(O)C(Cl)(Cl)Br | inactive
Cc1ccc(N)c(C)c1 | inactive
COc1ccc(C=O)cc1 | inactive
CC(C)(C)C(O)(CCc1ccc(Cl)cc1)Cn1cncn1 (stereo not given) | inactive
CCN(CC)CCO | inactive
N#CCCC#N | inactive
c1ccc(Nc2ccc(Nc3ccccc3)cc2)cc1 | inactive
COC(=O)Nc1cccc(OC(=O)Nc2cccc(C)c2)c1 | inactive
CN(C)C(=O)Nc1cccc(C(F)(F)F)c1 | inactive
Cc1cc(-c2ccc(N)c(C)c2)ccc1N | inactive
NNC(N)=S | inactive
CC(C)(Cl)Cl | inactive
Cc1ccc(OP(=O)(Oc2ccc(C)cc2)Oc2ccc(C)cc2)cc1 | inactive
O=C(O)c1cccc(Cl)c1 | inactive
CC(C#N)CCC#N (stereo not given) | inactive
C(CCOCC1CO1)COCC1CO1 (stereo not given) | inactive
CC1CC(=O)O1 (stereo not given) | inactive

SMILES | Potency
CCOP(=O)(OCC)OCC | inactive
Nc1ncc([N+](=O)[O-])s1 | inactive
CCCBr | inactive
O=NN1CCCCC1 | inactive
Cc1cnc[nH]1 | inactive
COC(=O)c1ccccc1N | inactive
CC(C)(C)c1ccccc1O | inactive
C=COC(C)=O | inactive
NC1CCC(CC2CCC(N)CC2)CC1 (stereo not given) | inactive
CN(C)c1ccc(N=Nc2ccccc2)cc1 | inactive
CCCCOC(C)=O | inactive
N#C/C(N)=C(/N)C#N | inactive
ClCC(Br)CBr (stereo not given) | inactive
CC(C)(COCC1CO1)COCC1CO1 (stereo not given) | inactive
CC(C)[C@]12CC(=O)[C@H](C)[C@H]1C2 | inactive
CCCCCCCCCCCCCl | inactive
CC(C)Br | inactive
ClC(Cl)C(Cl)Cl | inactive
S=c1[nH]c2ccccc2[nH]1 | inactive
[O-][Cl+2]([O-])O | inactive
